# Experiments:
# Test in all cases: DAPPL (digital affinity profiling via proximity ligation, sequencing); 10 mM Tris-HCl pH 7.5, 50 mM NaCl, 1 mM DTT, 4% glycerol, room temperature, 30 min; GST-TFs on glutathione beads, 16-mer random dsDNA library, 0.1% formaldehyde crosslink after washing; high values mean tight binding
# Settings in all cases: protein: recombinant; tags: N-terminal GST; dsDNA, one strand shown
# ELK4 = biological target: T1, ELK4 (Homo sapiens, UniProt P28324-2 1-405)
# T1 sequence: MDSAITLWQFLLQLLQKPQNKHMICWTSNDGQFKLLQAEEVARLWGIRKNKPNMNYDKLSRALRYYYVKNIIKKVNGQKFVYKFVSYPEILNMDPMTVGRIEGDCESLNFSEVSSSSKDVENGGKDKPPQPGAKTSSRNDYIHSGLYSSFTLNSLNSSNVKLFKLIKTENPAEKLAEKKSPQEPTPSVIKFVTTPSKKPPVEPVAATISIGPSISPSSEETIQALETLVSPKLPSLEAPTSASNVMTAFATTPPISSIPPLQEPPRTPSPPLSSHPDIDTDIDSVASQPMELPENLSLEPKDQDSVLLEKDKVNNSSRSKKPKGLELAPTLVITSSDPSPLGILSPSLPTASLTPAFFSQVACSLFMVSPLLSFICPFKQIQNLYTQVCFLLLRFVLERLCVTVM
# Summary of the method: (§1)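 Pools were built from human transcription factors expressed in yeast as GST fusions, captured on glutathione beads and DNA-barcoded, along with a tag-only sample. Incubation with 200 nmole of a 16-mer random double-stranded DNA library lasted 30 min at room temperature in Tris/NaCl/DTT/glycerol buffer, and was followed by washing, 0.1% formaldehyde crosslinking, proximity ligation, PCR amplification and Illumina NextSeq500 sequencing. Binding signal is the quotient of each hexamer's read frequency for a factor and its frequency for the tag-only sample.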
# ETV2 = biological target: T2, ETV2 (Homo sapiens, UniProt O00321 1-342)
# T2 sequence: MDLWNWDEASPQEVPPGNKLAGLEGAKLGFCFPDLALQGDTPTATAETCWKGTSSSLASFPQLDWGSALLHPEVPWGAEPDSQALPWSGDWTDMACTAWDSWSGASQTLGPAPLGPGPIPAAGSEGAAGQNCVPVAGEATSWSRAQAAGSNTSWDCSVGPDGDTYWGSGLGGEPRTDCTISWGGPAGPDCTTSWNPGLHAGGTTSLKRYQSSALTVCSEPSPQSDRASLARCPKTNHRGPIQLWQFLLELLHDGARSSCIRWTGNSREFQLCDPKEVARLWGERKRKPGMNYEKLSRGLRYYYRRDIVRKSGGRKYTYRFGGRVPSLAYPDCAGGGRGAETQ
# Summary of the method: as §1
# ELF3 = biological target: T3, ELF3 (Homo sapiens, UniProt P78545 1-371)
# T3 sequence: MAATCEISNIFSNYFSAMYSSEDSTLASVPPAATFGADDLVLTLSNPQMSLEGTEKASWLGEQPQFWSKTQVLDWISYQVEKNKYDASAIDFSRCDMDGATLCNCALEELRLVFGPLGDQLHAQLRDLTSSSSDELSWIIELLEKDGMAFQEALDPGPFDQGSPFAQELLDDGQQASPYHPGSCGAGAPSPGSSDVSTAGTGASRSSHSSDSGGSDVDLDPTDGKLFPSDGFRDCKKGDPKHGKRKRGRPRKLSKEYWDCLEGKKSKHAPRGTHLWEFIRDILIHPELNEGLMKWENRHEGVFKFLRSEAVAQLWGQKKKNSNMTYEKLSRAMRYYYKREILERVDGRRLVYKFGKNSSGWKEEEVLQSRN
# Summary of the method: as §1
# ETV1 = ETV1 (Homo sapiens, UniProt P50549 1-477)
# Summary of the method: as §1
# ERF = biological target: T4, ERF (Homo sapiens, UniProt P50548 1-548)
# T4 sequence: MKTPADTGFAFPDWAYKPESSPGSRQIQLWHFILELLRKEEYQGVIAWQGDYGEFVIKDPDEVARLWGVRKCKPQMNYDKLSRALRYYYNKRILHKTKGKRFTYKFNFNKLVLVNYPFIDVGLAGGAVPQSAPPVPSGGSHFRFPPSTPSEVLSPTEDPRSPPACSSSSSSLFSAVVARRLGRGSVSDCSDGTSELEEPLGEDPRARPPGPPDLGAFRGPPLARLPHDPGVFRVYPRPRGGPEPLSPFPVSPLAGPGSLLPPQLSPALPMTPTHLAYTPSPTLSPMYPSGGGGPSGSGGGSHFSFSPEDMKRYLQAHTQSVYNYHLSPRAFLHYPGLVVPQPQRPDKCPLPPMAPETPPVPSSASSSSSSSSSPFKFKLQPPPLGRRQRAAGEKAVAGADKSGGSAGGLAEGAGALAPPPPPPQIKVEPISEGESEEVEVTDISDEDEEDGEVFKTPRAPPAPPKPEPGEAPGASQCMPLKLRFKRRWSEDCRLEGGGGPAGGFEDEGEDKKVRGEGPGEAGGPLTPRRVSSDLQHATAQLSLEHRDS
# Summary of the method: as §1
# ETV3L = biological target: T5, ETV3L (Homo sapiens, UniProt Q6ZN32 1-361)
# T5 sequence: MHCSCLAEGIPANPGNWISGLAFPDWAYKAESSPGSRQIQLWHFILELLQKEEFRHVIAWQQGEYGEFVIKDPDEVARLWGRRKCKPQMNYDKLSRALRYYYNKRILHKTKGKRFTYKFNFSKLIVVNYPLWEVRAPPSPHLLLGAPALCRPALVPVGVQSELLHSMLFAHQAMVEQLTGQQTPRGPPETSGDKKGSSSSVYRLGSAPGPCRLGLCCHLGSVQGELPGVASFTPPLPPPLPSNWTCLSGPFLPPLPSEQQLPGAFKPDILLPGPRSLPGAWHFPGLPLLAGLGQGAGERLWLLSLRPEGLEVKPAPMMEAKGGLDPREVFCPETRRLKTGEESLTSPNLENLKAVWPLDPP
# Summary of the method: as §1
# ETS2 = biological target: T6, ETS2 (Homo sapiens, UniProt P15036 1-469)
# T6 sequence: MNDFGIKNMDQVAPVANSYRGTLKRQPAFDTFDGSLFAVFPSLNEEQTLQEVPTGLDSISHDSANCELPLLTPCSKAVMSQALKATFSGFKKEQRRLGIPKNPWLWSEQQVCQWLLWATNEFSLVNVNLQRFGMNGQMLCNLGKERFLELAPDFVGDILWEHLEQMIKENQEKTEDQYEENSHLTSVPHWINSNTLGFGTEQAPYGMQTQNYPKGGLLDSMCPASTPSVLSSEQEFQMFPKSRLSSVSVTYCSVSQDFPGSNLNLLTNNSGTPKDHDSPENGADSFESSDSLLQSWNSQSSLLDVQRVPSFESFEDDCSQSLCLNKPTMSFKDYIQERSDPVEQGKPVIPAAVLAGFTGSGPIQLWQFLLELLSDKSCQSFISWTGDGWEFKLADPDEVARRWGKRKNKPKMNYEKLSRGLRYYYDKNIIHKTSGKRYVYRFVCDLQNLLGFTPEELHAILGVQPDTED
# Summary of the method: as §1
# SPDEF = biological target: T7, SPDEF (Homo sapiens, UniProt O95238 1-335)
# T7 sequence: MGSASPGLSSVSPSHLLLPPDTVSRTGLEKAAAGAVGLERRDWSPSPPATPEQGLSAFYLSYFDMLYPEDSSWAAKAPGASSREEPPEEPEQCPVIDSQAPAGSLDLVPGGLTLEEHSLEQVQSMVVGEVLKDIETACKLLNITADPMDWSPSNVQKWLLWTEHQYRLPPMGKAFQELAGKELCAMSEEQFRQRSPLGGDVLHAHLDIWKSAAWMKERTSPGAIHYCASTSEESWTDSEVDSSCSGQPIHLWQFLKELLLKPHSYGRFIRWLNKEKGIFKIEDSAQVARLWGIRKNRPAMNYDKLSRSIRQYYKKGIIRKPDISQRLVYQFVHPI
# Summary of the method: as §1
# ETV7 = biological target: T8, ETV7 (Homo sapiens, UniProt Q9Y603 1-341)
# T8 sequence: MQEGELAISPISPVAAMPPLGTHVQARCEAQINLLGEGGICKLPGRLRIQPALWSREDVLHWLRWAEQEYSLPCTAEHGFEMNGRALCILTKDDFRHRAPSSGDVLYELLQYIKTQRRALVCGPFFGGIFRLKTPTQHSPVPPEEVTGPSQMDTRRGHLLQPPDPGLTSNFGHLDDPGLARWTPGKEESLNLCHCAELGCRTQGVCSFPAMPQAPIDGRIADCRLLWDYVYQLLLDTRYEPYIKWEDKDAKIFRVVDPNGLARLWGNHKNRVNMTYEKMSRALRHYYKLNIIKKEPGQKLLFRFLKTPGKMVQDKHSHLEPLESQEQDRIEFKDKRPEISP
# Summary of the method: as §1
# ETV3 = biological target: T9, ETV3 (Homo sapiens, UniProt P41162-2 1-143)
# T9 sequence: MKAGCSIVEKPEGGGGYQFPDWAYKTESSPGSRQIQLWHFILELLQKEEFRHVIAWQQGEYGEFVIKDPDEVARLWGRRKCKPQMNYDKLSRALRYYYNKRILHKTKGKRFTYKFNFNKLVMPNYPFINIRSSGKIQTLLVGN
# Summary of the method: as §1
# Sequence of ETV1 (P50549 whole entry): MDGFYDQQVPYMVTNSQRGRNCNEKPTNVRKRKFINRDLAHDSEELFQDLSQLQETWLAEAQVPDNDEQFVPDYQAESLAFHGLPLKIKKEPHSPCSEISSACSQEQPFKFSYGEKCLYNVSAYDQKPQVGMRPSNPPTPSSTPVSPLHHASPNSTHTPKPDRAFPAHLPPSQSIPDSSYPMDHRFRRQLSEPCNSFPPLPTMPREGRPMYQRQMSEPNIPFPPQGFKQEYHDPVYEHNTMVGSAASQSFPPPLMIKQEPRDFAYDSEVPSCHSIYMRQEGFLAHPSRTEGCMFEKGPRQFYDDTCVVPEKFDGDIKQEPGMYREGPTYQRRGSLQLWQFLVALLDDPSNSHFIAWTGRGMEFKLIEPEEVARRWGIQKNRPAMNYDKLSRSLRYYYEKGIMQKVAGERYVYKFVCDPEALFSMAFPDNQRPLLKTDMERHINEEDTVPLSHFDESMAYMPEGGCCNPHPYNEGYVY
sequence,measurement,setting,value
CGATGC,binding signal,ELK4,"1.07 fold enrichment (6-mer frequency, TF over GST control)"
same,binding signal,ETV2,"1.15 fold enrichment (6-mer frequency, TF over GST control)"
same,binding signal,ELF3,"1.2 fold enrichment (6-mer frequency, TF over GST control)"
same,binding signal,ETV1,"1.03 fold enrichment (6-mer frequency, TF over GST control)"
same,binding signal,ERF,"1.07 fold enrichment (6-mer frequency, TF over GST control)"
same,binding signal,ETV3L,"1.18 fold enrichment (6-mer frequency, TF over GST control)"
same,binding signal,ETS2,"1.06 fold enrichment (6-mer frequency, TF over GST control)"
same,binding signal,SPDEF,"1.07 fold enrichment (6-mer frequency, TF over GST control)"
same,binding signal,ETV7,"1.04 fold enrichment (6-mer frequency, TF over GST control)"
same,binding signal,ETV3,"1.17 fold enrichment (6-mer frequency, TF over GST control)"

# — paper PMC7862700, “An all-to-all approach to the identification of sequence-specific readers for epigenetic DNA modifications on cytosine”
